From PubChem BioAssay
“And” between values parts separate entries of the source, which are not always exact repeats. Equal values may be shown once. The source made the active and inactive calls.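 The calls were made as follows, unless noted: active = inhibition at or above 50% relative to wild type and mutant plate controls; inactive = inhibition below 50%.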

What was measured:
[1] = inhibitors of TNFa-induced NFkB p65 translocation, primary screen, imaging, HUVEC, MLSMR starter and 10KST1 sets (AID 438;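 active = inhibition above 20% together with a positive visual image hit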;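 also: compound added about 3h40 before a 20 min TNFalpha stimulation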;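 as to inhibition: signal is the nuclear over cytoplasmic p65 intensity ratio per well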); settings: HUVEC TNFa-induced p65 nuclear translocation; cell count: measured here: nuclei count (cytotoxicity indicator), at 2.08 µM; inhibition: at 2 µM, stronger effect = higher value, 0% TNFa-plus-vehicle, 100% no-TNFa wells
[2] = inhibitors of mutant huntingtin aggregation, primary screen, imaging, exon1htt(103Q)mCFP cells, high-content imaging (AID 483;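 active = visual image review flags a hit and inhibition of aggregation exceeds 20%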;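 also: compound exposure lasted 3 days before fixation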;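 as to nuclei count: percent of the per-plate median nuclei count of sample wells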); settings: exon1htt(103Q)mCFP cell line, aggregate imaging, at 2 µM; inhibition of aggregation: stronger effect = higher value; nuclei count: measured here: cell count, toxicity
[3] = inhibitors of E-selectin induction by TNFa, primary screen, imaging, HUVEC, immunofluorescence, MLSMR starter and 10KST1 sets (AID 487;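 active = visually confirmed hit in the image check and inhibition above 20%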;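 as to inhibition: signal is fraction of cell area covered by stained E-selectin grains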;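 as to nuclei count: 100% = median nuclei count of all wells on the same plate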); settings: HUVEC TNFalpha-induced E-selectin immunofluorescence imaging, at 2 µM; inhibition: stronger effect = higher value; nuclei count: measured here: cell number, toxicity
[4] = DUSP6 inhibitors restoring Erk phosphorylation by chemical complementation, primary imaging in DUSP6-transfected HeLa (AID 609;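 active = compounds giving at least 50% inhibition in the cell-based MKP-3 phosphatase rescue imaging test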;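 as to inhibition: phospho-Erk level distribution per well compared with pooled transfected vehicle control wells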); settings: HeLa MKP-3 transfected, phospho-Erk imaging KS statistic, at 10 µM, cells stimulated with TPA for 15 min
[5] = molecular target: Dual specificity protein phosphatase 6 (Homo sapiens) (UniProt Q16828); assay: as above; settings: HeLa MKP-3 transfected, phospho-Erk imaging KS statistic; at 10 µM; stronger effect = higher value; cells stimulated with TPA for 15 min
[6] = molecular target: Voltage-gated potassium channel subunit beta-2 (Rattus norvegicus) (UniProt P62483); assay: KvBeta enzyme negative modulators, primary screen, biochemical, NADPH fluorescence (AID 622;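 active = fluorescence slope higher than the sample average by over 3 SD, cut at about -0.22 in these data, passing the limit was not always enough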;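 also: slope of raw intensity against log time taken from 70 to 1610 s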); settings: recombinant KvBeta, 4-cyanobenzaldehyde reduction, at 10 µM, stronger effect = higher value
[7] = molecular target: Voltage-gated potassium channel subunit beta-2 (Rattus norvegicus) (UniProt P62483); assay: KvBeta positive modulators, primary screen, biochemical, NADPH fluorescence (AID 623;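 active = NADPH fluorescence slope more negative than the mean of all samples by about 3 SD, 99.7% confidence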;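 also: fluorescence intensity change per second fitted from 20 to 320 s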); settings: Recombinant KvBeta, NADPH fluorescence decrease slope, 10 min; at 10 µM; stronger effect = lower value
[8] = molecular target: Alpha-2C adrenergic receptor (Homo sapiens) (UniProt P18825); assay: modulators of alpha2C/GIRK thallium flux, primary screen, cell-based, HEK293 alpha2C/GIRK1/2 (AID 624;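 active = fluorescence slope after compound addition differing from the mean of all screened samples at 99.7% confidence, in either direction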;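 also: slope of fluorescence ratio to pre-addition baseline per second over 15 to 24 s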); settings: thallium flux BTC fluorescence, at 10 µM, actives lie on both sides
[9] = inhibitors of larval lipid processing in zebrafish, primary screen, whole organism, PED6 fluorescence, gall bladder and intestine (AID 686;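 active = a full or partial loss of lipid-probe fluorescence in the fish gall bladder, intestine or both, judged by eye; inactive = no fluorescence loss, or compound toxic to the fish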;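 also: larvae 5 to 7 days old with five fish per well; signal comes from phospholipase A2 cleavage of quenched PED6 carried via bile; overnight exposure to compound and PED6 before scoring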); settings: Zebrafish larvae PED6 lipid processing, fluorescence scoring; screened at 20 µM (by protocol)
[10] = inhibitors of Chlamydomonas gravitaxis, primary screen, whole organism, Chlamydomonas reinhardtii, WT vs cilia-less mutant, absorbance, 96-well (AID 463189); settings: OD600 absorbance, 2 days, at 10 µM, stronger effect = higher value;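 also: 0% = wild type cc124 cells in DMSO and 100% = ciliumless bld1 mutant cells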
[11] = inhibitors of Sendai virus-induced IRF3 signaling, primary screen, TLR/RLR signaling modifier project, cell-based, Sendai virus stimulus, luciferase, 10K MLSCN set (AID 602276;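 active = inhibition at or above 50% at 10 µM; inactive = inhibition below 50%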;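 also: firefly luciferase from ISG56 promoter only with Renilla not read in this screen; 0% = Sendai virus plus DMSO and 100% = medium plus DMSO without virus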); settings: HEK293 RL24 IRF3 luciferase reporter, at 10 µM, stronger effect = higher value
[12] = inhibitors of poly I:C-induced TLR3 signaling, primary screen, cell-based, poly I:C stimulus, luciferase, 10K MLSCN set (AID 602277;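 active = inhibition of the reporter signal at or above 50%; inactive = inhibition below 50%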); settings: HEK293-TLR3 RL24 IRF3 luciferase reporter, at 10 µM, stronger effect = higher value
[13] = measured here: cell density z-score
[14] = measured here: nuclear c-Myc green intensity z-score
[15] = measured here: nuclear pErk red intensity z-score, stronger effect = higher value

Alpha-2C adrenergic receptor (Homo sapiens), sequence (P18825 whole entry, looked up): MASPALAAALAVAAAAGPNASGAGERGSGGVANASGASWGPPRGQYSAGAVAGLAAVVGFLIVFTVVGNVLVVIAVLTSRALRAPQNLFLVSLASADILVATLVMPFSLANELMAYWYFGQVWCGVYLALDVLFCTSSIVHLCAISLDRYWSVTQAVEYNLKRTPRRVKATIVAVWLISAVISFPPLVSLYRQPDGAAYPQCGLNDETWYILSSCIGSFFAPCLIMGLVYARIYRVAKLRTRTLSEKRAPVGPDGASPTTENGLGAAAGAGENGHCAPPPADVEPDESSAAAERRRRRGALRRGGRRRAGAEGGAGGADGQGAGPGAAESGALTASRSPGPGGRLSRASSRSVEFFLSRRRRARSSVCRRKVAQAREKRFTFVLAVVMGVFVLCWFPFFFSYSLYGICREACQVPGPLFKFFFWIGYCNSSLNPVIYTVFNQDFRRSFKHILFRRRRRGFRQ
Voltage-gated potassium channel subunit beta-2 (Rattus norvegicus), sequence (P62483 whole entry, looked up): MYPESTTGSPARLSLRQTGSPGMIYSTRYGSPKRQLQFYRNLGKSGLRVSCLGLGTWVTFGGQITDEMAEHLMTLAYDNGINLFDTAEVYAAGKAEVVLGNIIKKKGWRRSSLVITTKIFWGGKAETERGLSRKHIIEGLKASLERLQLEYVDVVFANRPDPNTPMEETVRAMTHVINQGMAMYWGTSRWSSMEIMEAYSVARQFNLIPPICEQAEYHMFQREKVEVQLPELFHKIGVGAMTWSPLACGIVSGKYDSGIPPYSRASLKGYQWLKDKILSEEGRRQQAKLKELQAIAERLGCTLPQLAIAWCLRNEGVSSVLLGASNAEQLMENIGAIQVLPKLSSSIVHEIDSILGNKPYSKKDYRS
Dual specificity protein phosphatase 6 (Homo sapiens), sequence (Q16828 whole entry, looked up): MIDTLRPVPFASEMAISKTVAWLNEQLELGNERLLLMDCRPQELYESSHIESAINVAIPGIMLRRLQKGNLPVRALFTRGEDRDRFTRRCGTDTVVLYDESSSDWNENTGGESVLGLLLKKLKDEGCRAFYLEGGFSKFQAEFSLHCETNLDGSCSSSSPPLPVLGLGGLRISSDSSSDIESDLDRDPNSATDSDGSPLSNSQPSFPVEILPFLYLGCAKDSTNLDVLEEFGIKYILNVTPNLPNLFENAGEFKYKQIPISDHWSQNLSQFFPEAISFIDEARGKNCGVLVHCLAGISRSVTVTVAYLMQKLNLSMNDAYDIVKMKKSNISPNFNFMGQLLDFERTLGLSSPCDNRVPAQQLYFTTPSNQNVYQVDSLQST

Compound | cell count [1] | inhibition [1] | inhibition of aggregation [2] | nuclei count [2] [%] | inhibition [3] | nuclei count [3] [%] | z-score [4, 13] | z-score [4, 14] | z-score [4, 15] | inhibition [5] | fluorescence slope [6] | NADPH fluorescence slope [7] | slope [8] | outcome [9] | inhibition [10] | inhibition [11] | inhibition [12]
COc1cc(/C=C/C(=O)CC(=O)/C=C/c2ccc(O)c(OC)c2)ccc1O | 581 | -5.9% (inactive) | -6.4% (inactive) | 105 | -31.2% (inactive) | 119 | -0.124 | 0.198 | 0.203 | -8.38% (inactive) | -0.185 (active) | -1.1e-05 (inactive) | 0.0285 (active) | inactive | 102% (active) | 7.07% (inactive) | 6.1% (inactive)
N=c1nc(N2CCCCC2)cc(N)n1O | 660 | 0.9% (inactive) | -1.2% (inactive) | 114 | -58.5% (inactive) | 138 | -0.689 | -0.0187 | 0.315 | 25.7% (inactive) | -0.46 (inactive) | -6e-05 (inactive) | 0.00444 (inactive) | inactive | 1.56% (inactive) and -3.08% (inactive) | 9.96% (inactive) | 34.6% (inactive)
N#CC(C(=O)Nc1ccc(Cl)c(Cl)c1)=C1Nc2ccccc2N1 | 445 | -0.2% (inactive) | 13.2% (inactive) | 98.9 | -124% (inactive) | 136 | 0.726 | 1.14 | 0.693 | -1.75% (inactive) | -0.351 (inactive) | -8.3e-07 (inactive) | 0.00591 (inactive) | inactive | -6.51% (inactive) | 12.6% (inactive) | 15.9% (inactive)
Fc1ccccc1-c1nc(NCCCN2CCOCC2)c2ccccc2n1 | 480 | -0.7% (inactive) | -2.8% (inactive) | 108 | -89.4% (inactive) | 130 | 0.781 | -1.18 | -0.632 | 27.5% (inactive) | -0.448 (inactive) | -1.9e-05 (inactive) | 0.00649 (inactive) | inactive | 7.49% (inactive) | -10.9% (inactive) | -2.43% (inactive)
COc1ccc(NC(=O)CSC2=C(C#N)C(c3ccco3)C3=C(CCCC3=O)N2)c(OC)c1 (configuration not stated) | 429 | 1.6% (inactive) | -5.2% (inactive) | 95.8 | -47.9% (inactive) | 104 | -1.49 | 0.542 | 0.619 | 13.4% (inactive) | -0.456 (inactive) | -9.4e-06 (inactive) | 0.00706 (inactive) | inactive | 26.6% (inactive) | 17.5% (inactive) | 18.8% (inactive)
CSC1=C(C#N)C(C)CC(=O)N1 (configuration not stated) | 552 | -5.8% (inactive) | -2% (inactive) | 112 | 1.9% (inactive) | 108 | -0.957 | -0.437 | 0.604 | -5.89% (inactive) | -0.51 (inactive) | -6.2e-05 (inactive) | 0.00463 (inactive) | inactive | 19.4% (inactive) | 13.8% (inactive) | 12.5% (inactive)
O=[N+]([O-])c1cccc2cn[nH]c12 | 615 | 1.2% (inactive) | 15.8% (inactive) | 81.4 | -87% (inactive) | 116 | 2.27 | -1.27 | -1.46 | 3.45% (inactive) | -0.448 (inactive) | -7.3e-05 (inactive) | 0.00537 (inactive) | inactive | 4.7% (inactive) and 1.19% (inactive) | 15.9% (inactive) | 50.4% (active)
CCCCCCCC(=O)OCC(=O)[C@@]1(O)CC[C@H]2[C@@H]3CCC4=CC(=O)CC[C@]4(C)[C@H]3[C@@H](O)C[C@@]21C | 531 | -8.2% (inactive) | -25.1% (inactive) | 92.7 | 3.4% (inactive) | 107 | -0.552 | -1.25 | -0.122 | -8.38% (inactive) | -0.503 (inactive) | -5.1e-05 (inactive) | 0.0075 (inactive) | inactive | -10.8% (inactive) | 15.2% (inactive) | 49.5% (inactive)
C[C@H](CCC(=O)O)[C@H]1CC[C@H]2[C@@H]3C(=O)C[C@@H]4CC(=O)CC[C@]4(C)[C@H]3CC(=O)[C@]12C | 606 | -9.6% (inactive) | 5.8% (inactive) | 102 | -37.7% (inactive) | 138 | -0.246 | -0.125 | -0.32 | 3.45% (inactive) | -0.45 (inactive) | 5.4e-06 (inactive) | 0.00499 (inactive) | inactive | 9.63% (inactive) | 14.6% (inactive) | 33.2% (inactive)
CCCCCC(=O)N1CC2(CC)CN(C(=O)CCCCC)CC(CC)(C1)C2=O | 548 | 4.4% (inactive) | 26.5% (inactive) | 90 | -77.8% (inactive) | 117 | 0.465 | -0.132 | -0.254 | 7.42% (inactive) | -0.308 (inactive) | -9.9e-07 (inactive) | 0.00431 (inactive) | inactive | 22.6% (inactive) | 3.77% (inactive) | 34.5% (inactive)
Cn1ccnc1SCCC#N | 569 | -2.2% (inactive) | -3.9% (inactive) | 110 | -10.9% (inactive) | 116 | -0.727 | 0.913 | -1.8 | 6.04% (inactive) | -0.51 (inactive) | -0.000118 (inactive) | 0.00562 (inactive) | inactive | 3.16% (inactive) | 5.13% (inactive) | 14.1% (inactive)
CCc1cn([C@H]2C[C@H](O)[C@@H](CO)O2)c(=O)[nH]c1=O | 644 | -9.9% (inactive) | -3.6% (inactive) | 102 | -69.2% (inactive) | 120 | -0.967 | -0.117 | 0.506 | 9.37% (inactive) | -0.477 (inactive) | 5.1e-06 (inactive) | 0.00501 (inactive) | inactive | 21.4% (inactive) | 18.1% (inactive) | 34% (inactive)
C(=C\c1ccccc1)/CN1CCN(C(c2ccccc2)c2ccccc2)CC1 | 635 | -9.5% (inactive) | -21.5% (inactive) | 107 | -95.1% (inactive) | 131 | 0.835 | -0.254 | 0.957 | 11.3% (inactive) | -0.448 (inactive) | -6.1e-05 (inactive) | 0.00492 (inactive) | inactive | 126% (active) and 125% (active) | 9.39% (inactive) | 26.9% (inactive)
CCc1cc2c(=O)c(-c3cscn3)coc2cc1O | 406 | -6.1% (inactive) | -9.9% (inactive) | 59.7 | -99% (inactive) | 103 | -2.75 | 2.51 | -1.53 | 1.98% (inactive) | -0.528 (inactive) | 4e-05 (inactive) | 0.00552 (inactive) | inactive | -8.67% (inactive) | 20.6% (inactive) | 26.3% (inactive)
COc1cccc(-c2nnc3sc(C4CCCCC4)nn23)c1 | 569 | -0.9% (inactive) | 42.2% (active) | 66.9 | -37.4% (inactive) | 130 | 0.451 | 0.807 | -1.36 | -13.3% (inactive) | -0.418 (inactive) | -0.000116 (inactive) | 0.00489 (inactive) | inactive | 112% (active) | 28.7% (inactive) | 10.1% (inactive)
COc1ccc(Cn2c(CCCO)nc3ccccc32)cc1OC | 577 | -7.7% (inactive) | -17% (inactive) | 105 | -84% (inactive) | 122 | -0.981 | 1.12 | 1.14 | -5.89% (inactive) | -0.412 (inactive) | -4.3e-05 (inactive) | 0.0064 (inactive) | inactive | 2.72% (inactive) | 13.3% (inactive) | 22.4% (inactive)
CC(C)CCNC(=O)[C@H](CC(C)C)NC(=O)[C@H]1O[C@@H]1C(=O)O | 625 | -6.9% (inactive) | 11.7% (inactive) | 98.3 | -39.7% (inactive) | 134 | 0.0708 | 0.541 | 0.76 | 9.37% (inactive) | -0.496 (inactive) | -1.1e-05 (inactive) | 0.00458 (inactive) | inactive | 10.6% (inactive) | 10.1% (inactive) | 34.8% (inactive)
CC(C)Sc1nc(N2CCCC2)c2c(c1C#N)CC(C)(C)OC2 | 547 | -6.2% (inactive) | 15.4% (inactive) | 73.8 | -59.4% (inactive) | 126 | 1.33 | -1.33 | -0.539 | 24.4% (inactive) | -0.386 (inactive) | 4.7e-06 (inactive) | 0.00612 (inactive) | inactive | 48.4% (inactive) | 14% (inactive) | 18.1% (inactive)
CCCCOc1ccc(OCCCN2CCOCC2)cc1 | 589 | 6% (inactive) | 7.5% (inactive) | 94.3 | -52.4% (inactive) | 117 | -0.745 | -1.16 | 3.07 | 1.38% (inactive) | -0.49 (inactive) | -5.2e-05 (inactive) | 0.00401 (inactive) | inactive | 159% (active) | -7.75% (inactive) | -40.7% (inactive)
Cn1cnc2c1c(=O)[nH]c(=O)n2C | 544 | -10.8% (inactive) | -16.4% (inactive) | 97 | -30.6% (inactive) | 124 | -0.137 | -0.093 | 1.06 | -6.41% (inactive) | -0.513 (inactive) | 1.2e-05 (inactive) | 0.00542 (inactive) | inactive | 8.14% (inactive) and 20.9% (inactive) | 13.1% (inactive) | 16.1% (inactive)
CCC(NC(C)C)C(O)c1ccc(O)c(O)c1 (configuration not stated) | 661 | -7.3% (inactive) | 1% (inactive) | 109 | -51.9% (inactive) | 117 | -1.1 | -0.395 | 0.461 | 7.39% (inactive) | -0.492 (inactive) | -5.8e-05 (inactive) | 0.00513 (inactive) | inactive | 14.5% (inactive) and 0.657% (inactive) | 13.9% (inactive) | 39.3% (inactive)
